Only some compounds are listed: those with a hit (about 3.2% of all), similar ones and a draw of the others.
TexasRed fluor = counter-screen for TRb-SRC2 inhibitors: fluorescence interference | TRb/SRC2 Texas Red total fluorescence interference | Potency, µM (highest dose often 106 µM), for the others: at the highest dose fluorescence change, negative = quenching | actives 0.29% (n = 280,000) | AID 1479; active = well fitted curve in either direction with a large enough effect; inconclusive = small, poorly fitted or top-dose-only effect
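Flags fluorescent or light-absorbing compounds by total fluorescence, S + 2P, at 555 nm excitation and 632 nm emission. Mixture: 20 nM Texas Red SRC2 peptide, 0.6 uM human TRb LBD, 1 uM T3, 5% DMSO; compound exposure 5 h at ambient temperature.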
TRb-SRC2 inh = TRbeta-SRC2 interaction inhibition; AID 1469; actives 0.065% (n = 280,000); TRbeta-SRC2 peptide binding, fluorescence polarization; receptor liganded with 1 µM T3; Potency, µM (doses to about 106 µM), without a hit: top-dose activity change, negative = inhibition, actives largely listed as inhibitors;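 also: plate controls were bound peptide for no effect and peptide without receptor for full effect; nearly all actives have a fitted effect of over 50% in size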
Target sequence (P10828 whole entry, looked up): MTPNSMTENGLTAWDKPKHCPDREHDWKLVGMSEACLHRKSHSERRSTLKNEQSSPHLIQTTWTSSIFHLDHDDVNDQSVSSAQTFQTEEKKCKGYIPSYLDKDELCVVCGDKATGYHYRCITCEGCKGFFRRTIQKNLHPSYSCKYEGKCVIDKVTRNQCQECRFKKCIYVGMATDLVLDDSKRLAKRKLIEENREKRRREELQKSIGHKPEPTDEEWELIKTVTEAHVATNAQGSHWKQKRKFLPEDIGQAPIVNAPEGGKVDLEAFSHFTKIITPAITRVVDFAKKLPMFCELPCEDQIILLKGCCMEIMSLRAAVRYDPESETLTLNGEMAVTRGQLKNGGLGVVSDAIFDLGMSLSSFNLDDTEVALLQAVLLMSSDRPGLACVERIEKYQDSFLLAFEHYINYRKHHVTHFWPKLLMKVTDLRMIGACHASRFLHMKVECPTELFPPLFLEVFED
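A fluorescence polarization screen tested compounds at multiple concentrations against complex formation between 0.6 uM TRb ligand-binding domain and 20 nM Texas Red SRC2 peptide, with 1 uM T3 present; readout after 5 hr.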
RGS12 GoLoco inh = inhibitors of human Gai1-RGS12 GoLoco interaction (red fluorophore); actives 0.44% (n = 230,000); AID 880; Potency, µM (titrated, usually from 61.6 µM), without a hit: at the top dose activity, negative = inhibition, most hits filed as inhibitors; P63096; Gai1:RGS12 GoLoco peptide FP, rhodamine, 10 min; active = well fitted inhibition curve with a large enough effect, not every such curve was filed as active; inactive = no such curve, though single readings can be large or run the other way; also: nearly all actives have a fitted effect of over 30% in size
Tau fluor cs = counter-screen for tau fibril formation inhibitors; AID 1463; tau K18 P301L Alexa594 fluorescence, heparin fibrillization; actives 0.93% (n = 280,000); Potency, µM (top dose mostly 57.7 µM), inactives show at the highest dose activity change, negative = decrease; also: nearly all actives have a fitted effect of over 55% in size
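Human K18 P301L tau (15 uM unlabeled plus 0.24 uM Alexa 594-labeled, final) in 100 mM sodium acetate pH 7 was mixed with compound and 20 uM heparin and incubated 6 hr at 37 C.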
Tau fibril ThT = blocks human tau fibril formation measured by thioflavin T. recombinant tau K18 P301L (four-repeat tau fragment), heparin-induced fibrillization, ThT fluorescence. AID 1460. Potency, µM (highest dose often 57.4 µM), inactives show at the top dose activity, negative = inhibition, usual class: inhibitors. actives 2.1% (n = 270,000); also: nearly all actives have a fitted effect of over 55% in size
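Aggregation was driven by heparin (20 uM final) acting on recombinant tau […] bearing P301L in 100 mM sodium acetate pH 7; fibrils were detected with Thioflavin T.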
Tau FP inhib = tau fibrillization inhibition (FP); AID 1468; Potency, µM (doses to about 57.7 µM), for the others: at the top dose activity, negative = inhibition, most hits filed as inhibitors; P10636; K18 P301L tau heparin fibrillization, Alexa594 FP, 6 h; actives 0.39% (n = 280,000); also: nearly all actives have a fitted effect of over 55% in size
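FP of Alexa 594-tau after heparin (20 uM) induction. Substrate: human K18 P301L, 15 uM unlabeled, 0.24 uM labeled. Buffer 100 mM sodium acetate pH 7. 6 hr, 37 C.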
* hit, by the source's call; ? = inconclusive; nt = not tested or not shown; [ ] = remark or other dose. Unless noted, calls follow the shape of the dose curve; as a rule, active = well fitted curve in the direction sought with a large enough effect; inconclusive = small, poorly fitted or top-dose-only effect, or another doubt; inactive = no such curve, though single readings can be large; an effect the other way counts as inactive or inconclusive. Unless noted, % is scaled to controls: 0 for no effect and ±100 for the full control effect; potency is read from the fitted curve at half-maximal effect.

SMILES | TexasRed fluor | TRb-SRC2 inh | RGS12 GoLoco inh | Tau fluor cs | Tau fibril ThT | Tau FP inhib
c1ccsc1 | -3.7% | 4.3% | -5.4% | nt | nt | nt
COc1ccc(CNc2ncncc2-c2cccc(NS(C)(=O)=O)c2)c(OC)c1 | nt | nt | -1.6% | nt | nt | nt
Cc1ccc(C)c(NC(=S)NCc2ccc3[nH]c4c(c3c2)CCCC4)c1 | -2.2% | -3.1% | 11.1% | 12.6µM*[quencher] | ? | ?
COc1ccc2[nH]cc(CCNc3nc(-c4ccc(N(C)C)cc4)nc4ccccc34)c2c1 | nt | nt | 6.3% | nt | nt | nt
Nc1nc(-c2ccc(Br)s2)c(Br)s1 | -1.8% | -3.5% | 12.1% | 14.1µM*[quencher] | ? | -0.9%
CCOC(=O)c1c(C(=O)OCC)c(C)n(CCc2ccc(OC)c(OC)c2)c1C | -0.2% | -5.5% | 0.9% | 3.1% | 2.3% | -0.1%
C=CCOC(=O)C(C(C)=O)C(NC(=O)OC)c1ccc2ccccc2c1 (stereo unspecified) | -19.2%[11.2 µM] | 6.1%[11.2 µM] | nt | -5.9%[11.6 µM] | -1.1%[11.5 µM] | -13.9%[11.6 µM]
Cc1cc(NC(=O)N2CC=C(c3c[nH]c4ccccc34)CC2)ccc1Br | -2.0% | -5.2% | nt | 12.6µM*[quencher] | 7.94µM* | -9.9%
CC1(OC(=O)c2ccc(Cl)nc2)C(=O)C=C2C=C3CCCN3C=C2C1=O (stereo unspecified) | -13.0%[11.2 µM] | 4.6%[11.2 µM] | -8.2%[14.2 µM] | -10.9%[11.6 µM] | 5.01µM* | ?
Cc1nnc(S(=O)(=O)c2ccc(N=Nc3c(N)nc(N)nc3N)cc2)s1 | nt | nt | 10.9%[14.2 µM] | nt | nt | nt
O=[N+]([O-])c1cccc(/C=N/n2cnnc2)c1O | -4.2% | 3.2% | 10.8% | -4.7% | 15.8µM* | -12.4%
CCc1ccc(CCC(=O)O)nc1 | nt | nt | 7.2%[14.2 µM] | nt | nt | nt
O=[N+]([O-])c1ccc(N2CCCCC2)cc1 | -2.9% | -5.7% | 6.9% | -18.6% | 8.91µM* | -8.0%
CC1Cc2ccccc2N1S(=O)(=O)c1cccc(C(=O)NCCCO)c1 (stereo unspecified) | -1.3% | 7.1% | 2.4% | -6.5% | -3.5% | -6.2%
Cc1ccccc1-c1ccc(Nc2ccc(N3CCOCC3)cc2)nn1 | -3.0% | -21.7% | 38.9% | ? | 14.1µM* | 8.3%
COc1cc(/C=N/Nc2ccccc2C(F)(F)F)ccc1O | -9.6% | 0.8% | 6.1% | ? | ? | 1.9%
NC(C(=O)O)c1nn[nH]n1 (stereo unspecified) | -1.7% | -9.4% | nt | nt | nt | nt
CC(C)(C)C1CCc2onc(C(=O)Nc3sc4c(c3C(N)=O)CCCC4)c2C1 (stereo unspecified) | -20.7% | -2.3% | nt | -21.3% | ? | ?
COC(=O)C(C(=O)OC)C(Cc1cc(F)cc(F)c1F)NC=O (stereo unspecified) | -1.1% | 2.2% | 8.9% | -4.0% | 0.0% | -12.7%
Cc1ccc(P(=O)(CSC(=N)N)c2ccc(C)cc2)cc1 | -4.3% | 0.3% | -7.9% | -15.7% | 12.6µM* | ?
Nc1ccc(C(=O)N/N=C\C=C\c2ccc([N+](=O)[O-])cc2)cc1 | -2.8% | 8.4% | 10.2% | -15.6% | 2.82µM* | -6.9%
COc1ccc(-c2cc(-c3c(O)c(OC)c4occc4c3OC)[nH]n2)cc1 | -10.7% | 10.2% | 2.6% | 12.6µM*[quencher] | 11.2µM* | 14.1%
